Most compounds without a hit are left out; they make up all but 12% or so of the library.
Sfp inh = blocks B. subtilis Sfp PPTase activity; AID 1490; Potency, µM, hits mostly inhibitors; Biochemical Sfp PPTase activity, qHTS; Q9F4F7; actives 3.5% (n = 310,000);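 further: the enzyme is Sfp with the accession as filed and its product quenches rhodamine fluorescence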
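After 15 min at room temperature with compound, 15 nM Sfp received 5 uM rhodamine-CoA plus 12.5 uM BHQ-2-ybbR (50 mM Hepes pH 7.6, 10 mM MgCl2). Rate came from the fluorescence difference over 30 min, ex 525/em 598 nm.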
RORgamma inh = inhibitors of mouse ROR gamma transcriptional activity. actives 5.4% (n = 310,000). Drosophila S2 Gal4-RORgamma UAS-luciferase reporter, 20 h. Potency, µM (doses to about 53.6 µM), usual class: inhibitors; further: nearly all actives have a fitted effect of over 60% in size
Target sequence (P51450 whole entry, looked up, the tested form may be a part): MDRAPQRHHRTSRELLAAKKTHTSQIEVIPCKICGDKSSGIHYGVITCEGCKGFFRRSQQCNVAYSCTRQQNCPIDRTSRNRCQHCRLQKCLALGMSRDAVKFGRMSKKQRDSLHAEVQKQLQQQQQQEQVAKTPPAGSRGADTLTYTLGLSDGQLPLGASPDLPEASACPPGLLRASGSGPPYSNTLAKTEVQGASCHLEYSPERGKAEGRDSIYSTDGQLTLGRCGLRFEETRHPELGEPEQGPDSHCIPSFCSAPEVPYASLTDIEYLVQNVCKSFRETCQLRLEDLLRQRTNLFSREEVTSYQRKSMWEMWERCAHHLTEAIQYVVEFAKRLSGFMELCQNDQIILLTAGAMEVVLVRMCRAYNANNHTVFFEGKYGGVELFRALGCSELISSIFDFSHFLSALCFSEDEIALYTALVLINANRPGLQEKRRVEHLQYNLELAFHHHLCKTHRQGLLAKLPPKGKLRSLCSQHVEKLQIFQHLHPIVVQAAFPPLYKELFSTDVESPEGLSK
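A Gal4/UAS one-hybrid system in insect cells: metallothionein-promoter Gal4–ROR gamma fusion plus Photinus luciferase reporter. Copper sulfate 700 uM final, 20 hr ambient incubation, luminescent detection after 10 min with reagent.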
PLK1 PBD inh = blocks phosphopeptide binding to human PLK1 polo-box domain. Potency, µM, actives largely listed as inhibitors. AID 720504. Plk1 PBD binding of FITC phosphopeptide, fluorescence polarization. actives 2.8% (n = 360,000); further: series mostly up to about 57 µM; nearly all actives have a fitted effect of over 65% in size
Gal4-VP16 FLuc = Gal4-VP16 reporter inhibition counter-screen; Drosophila S2 Gal4-VP16 UAS-luciferase, luminescence, 20 h; Potency, µM (top dose mostly 53.6 µM), usual class: inhibitors; actives 3.5% (n = 310,000); AID 2546;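 further: Gal4-VP16 expression switched on by copper sulfate through the metallothionein promoter; nearly all actives have a fitted effect of over 50% in size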
ALDH1A1 block = ALDH1A1 (human) enzyme inhibition; P00352; Purified ALDH1A1, NADH fluorescence, propionaldehyde substrate; Potency, µM (titrated, usually from 75.3 µM), hits mostly inhibitors; actives 7.3% (n = 220,000); AID 1030; active means well fitted inhibition curve with a large enough effect, not every such curve was filed as active; inconclusive means small, poorly fitted or top-dose-only effect, or another doubt; inactive means no such curve, though single readings can be large or run the other way
Of the large screens only hits and unclear results are named; the others gave an inactive call. Unless noted, the call rests on the fitted dose curve; in most records, active means well fitted curve in the direction sought with a large enough effect; inconclusive means small, poorly fitted or top-dose-only effect, or another doubt; inactive means no such curve, though single readings can be large; an effect the other way counts as inactive or inconclusive.

O=C(Nc1ccc(Br)cc1)c1ccc(F)c(S(=O)(=O)NCc2cccs2)c1	RORgamma inh inconclusive, Gal4-VP16 FLuc 10µM
Clc1ccc(-c2csc(-c3ccno3)n2)cc1	none (no result: ALDH1A1 block)
Cc1ccc(CNC(=O)C23CN(Cc4ccccc4)CC2C(c2ccc([N+](=O)[O-])cc2)=NO3)cc1 (stereo not drawn)	Sfp inh 40µM, RORgamma inh inconclusive, ALDH1A1 block inconclusive
O=C(O)Cc1sc(Nc2cccc3ccccc23)nc1-c1ccccc1	none (no result: Sfp inh, RORgamma inh, Gal4-VP16 FLuc, ALDH1A1 block)
CCCN1CNC(=S)N(c2cccc(C)c2)C1	RORgamma inh 11µM
COc1ccc(N/N=C/c2c(C(=O)O)ccc3ccccc23)cc1	RORgamma inh 1.4µM, Gal4-VP16 FLuc 4.5µM (no result: ALDH1A1 block)
COc1ccccc1/C=C1\SC(=S)N(NS(=O)(=O)c2ccccc2)C1=O	PLK1 PBD inh inconclusive (no result: ALDH1A1 block)
Cc1ccc(-c2cc(-c3ccccc3)c(C#N)c(N)n2)o1	Sfp inh 7.9µM, RORgamma inh 20µM, PLK1 PBD inh 21µM, Gal4-VP16 FLuc inconclusive, ALDH1A1 block inconclusive
O=C1CN(/N=C\c2ccc([N+](=O)[O-])o2)C(=O)N1	none (no result: PLK1 PBD inh)
Cc1nc(SCC(=O)NC2(C#N)CCCC2)n(CC(C)C)c1C	none (no result: Sfp inh, RORgamma inh, Gal4-VP16 FLuc, ALDH1A1 block)
C[C@H](CO)N1C[C@H](C)[C@@H](CN(C)C(=O)c2cc(-c3ccccc3)on2)OCc2cn(nn2)CCCC1=O	none (no result: Sfp inh, RORgamma inh, Gal4-VP16 FLuc, ALDH1A1 block)
Cc1ccc(SCC(=O)OC(C)C(=O)NCc2ccccc2)cc1 (stereo not drawn)	none (no result: Sfp inh, RORgamma inh, Gal4-VP16 FLuc, ALDH1A1 block)
COC(=O)C(N)Cc1ccc(OC)c([N+](=O)[O-])c1 (stereo not drawn)	ALDH1A1 block inconclusive
CCOC(=O)CC1CCCCN1Cc1nc(-c2ccc(F)c(OC)c2)oc1C (stereo not drawn)	RORgamma inh 3.55µM
O=C(CN1C(=O)NC2(CCCCCC2)C1=O)N1CCC(Cc2ccccc2)CC1	ALDH1A1 block 22µM
Cc1cccc(NC(=O)C2CC(=O)n3cnnc3S2)c1 (stereo not drawn)	Sfp inh 28.2µM, RORgamma inh inconclusive, PLK1 PBD inh inconclusive, Gal4-VP16 FLuc inconclusive, ALDH1A1 block 0.708µM
COC(=O)c1ccc(C(=O)OC)c(NS(=O)(=O)c2ccc(NC(C)=O)cc2)c1	ALDH1A1 block inconclusive
CC(=O)Nc1ccc(-c2ccnc3c2CC(C(=O)Nc2cccnc2)O3)cc1 (stereo not drawn)	none (no result: Sfp inh, RORgamma inh, Gal4-VP16 FLuc, ALDH1A1 block)
CN(C)c1ccc(N=Cc2nc(-c3ccccc3)oc2O)cc1	PLK1 PBD inh 13µM, Gal4-VP16 FLuc inconclusive
CCOC(=O)Nc1ccc(C(=O)/C=C/c2ccccc2)cc1	RORgamma inh 7.1µM, Gal4-VP16 FLuc inconclusive (no result: ALDH1A1 block)
CCOC(=O)C1=C[C@@H](C(C)(C)C)N(S(=O)(=O)c2ccccc2C)[C@H]1c1ccc(Cl)cc1	none (no result: Sfp inh, RORgamma inh, Gal4-VP16 FLuc, ALDH1A1 block)
Cc1cccc([C@H]2[C@@H]3C=CCC[C@@H]3C(=O)N2Cc2ccccc2)c1	Sfp inh inconclusive, ALDH1A1 block 28µM
O=C(CCn1c(=O)oc2cc(Cl)ccc21)Nc1ccc(N2CCOCC2)cc1	none (no result: ALDH1A1 block)
CCn1cc(C(=O)O)c(=O)c2cc(F)c(N3CCN(C(=S)NC(=O)c4c(OC)cccc4OC)CC3)cc21	none (no result: ALDH1A1 block)
Cc1ccc(NC(=O)c2cc(N3C(=O)C4CCCCC4C3=O)ccc2N2CCOCC2)cc1 (stereo not drawn)	ALDH1A1 block 22µM
COc1cc(OC)cc(C(=O)NC2CCN(Cc3nnnn3Cc3ccc(F)cc3)CC2)c1	none
COc1ccc(-c2cc(-c3ccc(OC)cc3)[nH]n2)cc1	RORgamma inh 1.3µM, Gal4-VP16 FLuc 2µM
Cc1ccc(NC(CC(=O)c2ccccc2)c2ccc(F)cc2)cc1 (stereo not drawn)	none
COc1cc(Br)cc(/C=C/c2ccc3cccc(O)c3n2)c1O	RORgamma inh 2.5µM, Gal4-VP16 FLuc 3.2µM (no result: ALDH1A1 block)
CCNc1nc(NC#N)nc(SCC(=O)OCC)n1	none
Cc1ccc2ccccc2c1NC(=O)CNCc1ccccc1	none (no result: Sfp inh, RORgamma inh, Gal4-VP16 FLuc, ALDH1A1 block)
O=C(CNC(=O)N1CC(=O)Nc2ccccc21)Nc1ccc(F)c(Cl)c1	none (no result: ALDH1A1 block)
Cc1cc(Cl)ccc1NNC(=O)c1cccs1	none
COc1ccc(-c2cc(OC(=O)c3ccc(F)cc3)c3c(C)oc(C)c3c(=O)c2)cc1	Sfp inh inconclusive (no result: PLK1 PBD inh)
O=C(CSc1nnc(SCc2cccc3ccccc23)s1)Nc1ccc(C(=O)O)cc1	PLK1 PBD inh 23.8µM
COc1cc(/C=C/c2ccc3cccc(O)c3n2)ccc1O	Sfp inh inconclusive, RORgamma inh 3.2µM, Gal4-VP16 FLuc 3.2µM (no result: ALDH1A1 block)
O=C(/C=C/c1cccc([N+](=O)[O-])c1)Nc1cc(C(=O)O)cc(C(=O)O)c1	PLK1 PBD inh 10.6µM, ALDH1A1 block inconclusive

Screens as filed in PubChem.
